Most compounds without a hit are left out; they make up all but 0.51% or so of the library.
E coli growth-1: E. coli growth inhibition; AID 1053175; 0.21% of 330,000 active; Escherichia coli growth, OD600, 23 h; hits give low values; OD600 absorbance (no concentration beside the values);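 active = OD600 absorbance below the run mean of sample wells minus 3.6 SD, in any replicate, cut at about 0.56 in these data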
E coli growth-2: reduces bacterial viability in AddAB counter-screen; inhibition, % at 11.9 µM; 0.27% of 330,000 active; E. coli V3065 growth, OD600 absorbance, 18 h;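 active = inhibition above the campaign's mean inhibition across all tested compounds plus 3 SD, cut at about 9.9% in these data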;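 note: uninfected addAB+ strain grown without phage in ampicillin broth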
AddAB inh: less growth of phage-infected E. coli with AddAB; inhibition, % at 11.9 µM; AID 435030; 0.29% of 330,000 active; E. coli expressing H. pylori AddAB, absorbance growth; in the data active = inhibition above about 12%
phage Ecoli inh: E. coli growth loss with phage present | growth absorbance | inhibition, % at 11.9 µM | 0.26% of 360,000 active | AID 651602; in the data active = inhibition above about 11%
Tat export inh: blocks Tat-dependent protein export in E. coli; E. coli MC4100 TorA-mCherry Tat export, fluorescence; AID 488895; 0.036% of 340,000 active; inhibition, % at 10 µM;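 active = mean replicate inhibition at least 50% and at least half of replicates individually reaching 50%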;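 note: exported cargo escapes ClpAP degradation while cytoplasmic cargo is degraded and loses fluorescence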
AddAB confirm: confirmation screen: growth loss of phage-infected E. coli expressing H. pylori AddAB | E. coli V3065 expressing H. pylori AddAB, T4 phage, OD; T4 phage with gene 2 nonsense mutations | AID 488942 | shares compounds with AddAB inh | 64% of 880 active | inhibition, % at 11.9 µM;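 active = mean inhibition above a set limit taken from the earlier primary screen, cut at about 13% in these data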;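 note: higher means less bacterial growth since AddAB block lets phage replicate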
RecBCD counter: reduces growth of phage-infected RecBCD+ E. coli, AddAB inhibitor counter-screen; inhibition, % at 11.9 µM; 73% of 880 active; shares compounds with AddAB inh; E. coli V66 + mutant T4 phage, OD growth;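 active = mean inhibition above the mean of solvent-only control wells plus 3 SD, cut at about 4% in these data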;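 note: optical density read after an 18 h incubation at 37 °C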
bact viab count: counter-screen: bacterial growth inhibition; bacterial viability, absorbance (AddAB counterscreen); shares compounds with AddAB inh; AID 488956; 35% of 880 active; inhibition, % at 11.9 µM; in the data active = inhibition above about 25%
RecBCD conf: growth loss of phage-infected V66 E. coli, RecBCD confirmation screen; shares compounds with phage Ecoli inh; 45% of 890 active; inhibition, % at 11.9 µM; E. coli V66 + T4 2- phage, growth OD;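 active = mean inhibition over triplicates exceeding the hit threshold derived in the original primary screen, cut at about 11% in these data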
Ecoli viability: inhibits E. coli viability, flagging RecBCD hits as nonselective; shares compounds with phage Ecoli inh; absorbance (OD) growth; inhibition, % at 11.9 µM; 29% of 890 active; AID 651983; in the data active = inhibition above about 20%;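 note: E. coli strain V66 grown with compound alone and no phage infection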
AddAB counter: growth loss of phage-infected AddAB E. coli, RecBCD counter-screen | 45% of 890 active | shares compounds with phage Ecoli inh | E. coli expressing H. pylori AddAB + T4 phage, OD growth; gene 2 mutant T4, recBCD-deleted host | inhibition, % at 11.9 µM | AID 651984;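 active = mean inhibition above the solvent-only control wells' mean plus 3 SD, cut at about 22% in these data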;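 note: higher means less bacterial growth from phage killing when AddAB is blocked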
Numbers stand for hits; n = inactive; u = inconclusive; x = no result given.

SMILES | E coli growth-1 | E coli growth-2 | AddAB inh | phage Ecoli inh | Tat export inh | AddAB confirm | RecBCD counter | bact viab count | others
CN1CCN(C(c2ccc(Br)cc2)c2cc(Cl)c3cccnc3c2O)CC1 (centres undefined) | x | 23 | 22 | 13 | n | n | 11 | n | RecBCD conf=n;Ecoli viability=n;AddAB counter=n
O=C1c2cccnc2-c2ncccc21 | n | n | n | n | n | x | x | x
CCC(C)C(NC(=O)OC1C(=O)c2cc(OC)ccc2OC1c1ccc(OC)c(Br)c1)C(=O)OC (centres undefined) | n | x | x | x | x | x | x | x
O=C(NN=Cc1ccccc1)c1sccc1OCc1ccc(F)cc1 | n | x | x | x | x | x | x | x
C=Cc1ccc(COC(=O)c2cn(CC)c3nc(C)ccc3c2=O)cc1 | n | n | n | n | n | x | x | x
CC(=O)c1cn(CC(=O)Nc2ccc(C)c(C)c2)c2ccccc12 | n | n | n | n | n | x | x | x
CC(=O)NC(c1ccc2ccccc2c1)c1ccc2cccnc2c1O (centres undefined) | x | 27 | 30 | 24 | n | 28 | 22 | n | RecBCD conf=16;Ecoli viability=20;AddAB counter=32
CCCCC(CC)CN=C(N)NC(N)=NCCCCCCN=C(N)NC(N)=NCC(CC)CCCC (centres undefined) | x | 101.4 | 98.0 | x | 75.9 | 104.3 | 72.6 | 97.8
NC(=O)N/N=C/c1ccc([N+](=O)[O-])o1 | x | 101 | 101 | 63 | n | 98 | 40 | 98 | RecBCD conf=34;Ecoli viability=57;AddAB counter=103
O=C(N/N=C/c1c(O)ccc2ccccc12)c1cccc(C(F)(F)F)c1 | x | 22 | 28 | 18 | n | 14 | 17 | n | RecBCD conf=n;Ecoli viability=n;AddAB counter=n
CC(=NNC(=S)N1CCCCC1)c1ccccn1 | x | x | x | n | x | x | x | x
CCCC(=O)NC(c1ccc(Cl)cc1)c1ccc2cccnc2c1O (centres undefined) | x | 28 | 19 | 18 | n | 24 | 23 | n | RecBCD conf=15;Ecoli viability=n;AddAB counter=27
COc1ccc(Nc2cc(C)c3c(O)cccc3n2)cc1 | n | n | n | n | n | x | x | x
CCOc1ccc(NC(=O)C2CCCN(S(=O)(=O)c3cnc[nH]3)C2)cc1 (centres undefined) | n | n | n | x | n | x | x | x
O=C(Nc1nnc(-c2ccco2)o1)c1cccc(Cl)c1 | n | n | 15 | n | n | n | n | n
CCn1cc(C(=O)N[C@H](C(=O)O)C(C)C)c(=O)c2cc3c(cc21)OCO3 | 0.069 | 55 | 59 | 12 | n | 101 | 10 | 78 | RecBCD conf=n;Ecoli viability=n;AddAB counter=52
O=C(Nc1ccccc1N1CCCC1)c1ccc([N+](=O)[O-])o1 | n | n | 14.0 | n | n | 23.3 | n | n
O=[N+]([O-])c1ccc(/C=[N+](\[O-])CCO)o1 | x | 99 | 99 | 97 | n | 98 | 99 | 99 | RecBCD conf=105;Ecoli viability=107;AddAB counter=105
CCN(CC)N=Nc1[nH]nc2nc(C)cc(C)c12 | 0.556 | 86.9 | 35.3 | 14.3 | n | 93.2 | 9.3 | 51.1 | RecBCD conf=n;Ecoli viability=n;AddAB counter=76.2
NC1CCN(c2nc3c(cc2F)c(=O)c(C(=O)O)cn3-c2ccc(F)cc2F)C1 (centres undefined) | 0.0705 | 102.1 | 100.7 | 101.1 | 71.6 | 96.9 | 99.8 | 100.0
Nc1[nH]c(=O)ncc1F | n | 19 | 28 | 29 | n | 45 | 20 | 44 | RecBCD conf=32;Ecoli viability=24;AddAB counter=52
CC[C@H]1OC(=O)[C@H](C)[C@@H](O[C@H]2C[C@@](C)(OC)[C@@H](O)[C@H](C)O2)[C@H](C)[C@@H](O[C@@H]2O[C@H](C)C[C@H](N(C)C)[C@H]2O)[C@](C)(OC)C[C@@H](C)C(=O)[C@H](C)[C@@H](O)[C@]1(C)O | x | 17 | 22 | 15 | 58 | 52 | 25 | 28 | RecBCD conf=29;Ecoli viability=30;AddAB counter=40
COc1cccc(/C=N/Nc2ncnc3scc(-c4ccccc4)c23)c1O | x | 17.0 | 14.6 | 11.1 | n | n | 11.9 | n | RecBCD conf=n;Ecoli viability=n;AddAB counter=n
Cc1ccc2nc(-c3ccncc3)c(Nc3ccccc3)n2c1 | n | n | n | n | n | x | x | x
CO[C@H]1/C=C/O[C@@]2(C)Oc3c(C)c(O)c4c(O)c(c(C=NN5CCN(C)CC5)c(O)c4c3C2=O)NC(=O)/C(C)=C\C=C\[C@H](C)[C@H](O)[C@@H](C)[C@@H](O)[C@@H](C)[C@H](OC(C)=O)[C@@H]1C | x | 48 | 52 | 78 | 78 | 59 | 58 | 62 | RecBCD conf=80;Ecoli viability=89;AddAB counter=102
SMILES | E coli growth-1 | E coli growth-2 | AddAB inh | phage Ecoli inh | Tat export inh | AddAB confirm | RecBCD counter | bact viab count | others
Cc1cccc(OCC(=O)NN=Cc2cn[nH]c2-c2ccc(Cl)c(Cl)c2)c1 | n | x | x | x | x | x | x | x
CCn1cc(C(=O)O)c(=O)c2cc(F)c(N3CCN(C(=S)Nc4ccccc4OC)CC3)cc21 | 0.073 | 99 | 98 | 100 | n | 98 | 99 | 99 | RecBCD conf=102;Ecoli viability=103;AddAB counter=102
CC(=O)Nc1ccc(SCCN2CCC(C(C)(C)C)CCC2=O)cc1 (centres undefined) | n | x | x | x | x | x | x | x
COc1cc(C=NN=Cc2cc(OC)c(O)c(OC)c2)cc(OC)c1O | n | x | x | x | x | x | x | x
O=c1[nH]c(=O)n([C@H]2C[C@H](O)[C@@H](CO)O2)cc1I | x | n | n | n | n | x | x | x
O=[N+]([O-])c1ccc(-c2cnc(NO)nc2)cc1 | n | 31 | 33 | 31 | n | 42 | 30 | 40 | RecBCD conf=31;Ecoli viability=36;AddAB counter=45
Cc1ccccc1-c1nc(CN2CCC(C(=O)O)CC2)c(C)o1 | n | n | 20 | n | u | n | n | n
Cc1cccc(NC(=O)NNC(=O)c2cc3ccccc3cc2O)c1C | x | 12.3 | 13.1 | 12.1 | n | n | 12.4 | n | RecBCD conf=n;Ecoli viability=n;AddAB counter=n
CCCCCC(=O)N1CC2(CC(c3cccc(NC(=O)COc4ccc(Cl)cc4)c3)=NO2)CC1C(N)=O (centres undefined) | n | x | x | x | x | x | x | x
O=C(CNC(=S)N(CCCN1CCOCC1)Cc1cccs1)NCCN1CCOCC1 | n | n | n | n | n | x | x | x
CC(C)(C)c1ccc(OCCCC(=O)NNC(=O)c2ccccc2O)cc1 | n | 14 | 20 | 13 | n | n | 10 | n | RecBCD conf=n;Ecoli viability=n;AddAB counter=n
CCOC(=O)C1C2COc3ccc(Br)cc3C2N2C(=O)N(c3ccc(OC)cc3)C(=O)[C@@]12C (some centres undefined) | n | x | x | x | x | x | x | x
Oc1ccc2ccccc2c1/C=N/Nc1nnc(-c2ncc[nH]2)c2ccccc12 | x | 14 | 19 | 17 | n | 22 | 24 | n | RecBCD conf=17;Ecoli viability=22;AddAB counter=27
O=c1c2ccc(Cl)cc2nc(-c2cccc(C(F)(F)F)c2)n1O | n | 11.0 | 12.3 | 11.3 | n | n | 7.9 | n | RecBCD conf=n;Ecoli viability=n;AddAB counter=n
CN(C)c1ccc(O)c2c1CC1CC3[C@@H](N(C)C)C(=O)C(C(N)=O)=C(O)[C@]3(O)C(=O)C1=C2O (some centres undefined) | x | 102.4 | 99.0 | 98.8 | 148.9 | 99.4 | 97.8 | 100.0 | RecBCD conf=93.2;Ecoli viability=102.7;AddAB counter=103.4
Cc1ccc(NC(=O)NNC(=O)c2cc3ccccc3cc2O)cc1C | n | n | n | n | n | x | x | x
COc1ccc(Cc2c(N)nc(C)nc2N)cc1 | n | n | n | n | n | x | x | x
CCCCC(=O)NC(c1ccc(Cl)cc1)c1ccc2cccnc2c1O (centres undefined) | x | 30 | 31 | 20 | n | 29 | 22 | n | RecBCD conf=12;Ecoli viability=n;AddAB counter=33
